Measured values taken from PubChem BioAssay AID651871 (Sanford-Burnham Center for Chemical Genomics, 2012).
Several values for one entry are separate records, joined by “and”; a condition that tells them apart may be missing. Equal values may be shown once.

Tested on: H9c2
Assay: protection of cardiomyocytes from stress damage, SAR follow-up, cell-based, panel, H9c2 and HL-1, ATP luminescence, set 2 (AID 651871);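 note: cells exposed to stressor for 2 h before ATP readout; reference of the scale not given here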
Conditions: H9c2/HL-1 cardiomyocytes, 2-deoxyglucose stress, with 2-deoxyglucose; run 6, at 79 µM (top of the series)

Compound	activity (protection/inhibition)
CCOC(=O)c1cccc(NC(=O)CNC(=O)c2cc(-c3cc(OC)c(OC)c(OC)c3)nc3ccccc23)c1	73.8%
COc1ccc2c(c1OC)C(=O)N1c3ccccc3C(=O)N(Cc3cccc(Cl)c3Cl)C21 (stereo not drawn)	104% and 66.4% and -6.1%
COc1ccc2nc(-c3cc(OC)c(OC)c(OC)c3)cc(C(=O)NCC(=O)Nc3ccc(C(C)=O)cc3)c2c1	91.5%
